Compound activity as filed in PubChem BioAssay.
SENP8 block-1 – blocks the human protease SENP8. 330,000 compounds, 1.2% hits. purified SENP8, Z-RLRGG-aminoluciferin cleavage, luminescence. Q96LD8. inhibition, % at 10 µM; in the data active = inhibition above about 50%
SENP6 block – inhibitors of human SENP6 protease. inhibition, % at 10 µM. 330,000 compounds, 1.8% hits. Q9GZR1. Recombinant SENP6 catalytic domain, aminoluciferin luminescence;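 active = inhibition above about 50% at the single tested dose, limit read from the data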;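 note: plate controls were DMSO wells with enzyme for no effect and DMSO wells lacking enzyme for full effect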
PPC-1+TRAIL kill – PPC-1 cancer cell killing with TRAIL present. PPC-1 cells + TRAIL, ATPLite viability luminescence. cell killing (% activity), % at 4 µM or 5 µM. 220,000 compounds, 0.41% hits;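 active = cell killing above 50% in the first pass at 4 µM, then a duplicate retest at 5 µM averaging 50% or more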;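 note: plate controls were cells with TRAIL plus DMSO for no effect and medium-only wells lacking cells for full effect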
SENP8 block-2 – blocks human SENP8 cleavage of Nedd8 substrate. 360,000 compounds, 0.64% hits. inhibition, % at 20 µM. recombinant SENP8, Nedd8 substrate fluorescence; in the data active = inhibition mostly above about 40%, no sharp cut-off; inactive = mostly below about 27%
SENP7 inh – blocks the human protease SENP7; Q9BQF6; recombinant SENP7, Z-RLRGG-aminoluciferin luminescence, 40 min; inhibition, % at 5 µM; 330,000 compounds, 1.5% hits; AID 434973;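 active = inhibition above about 50% at the single test dose, limit read from the data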;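 note: plate controls were DMSO with enzyme for no effect and no enzyme buffer wells for full effect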
Target sequence (Q9BQF6 706-1050 limits assumed): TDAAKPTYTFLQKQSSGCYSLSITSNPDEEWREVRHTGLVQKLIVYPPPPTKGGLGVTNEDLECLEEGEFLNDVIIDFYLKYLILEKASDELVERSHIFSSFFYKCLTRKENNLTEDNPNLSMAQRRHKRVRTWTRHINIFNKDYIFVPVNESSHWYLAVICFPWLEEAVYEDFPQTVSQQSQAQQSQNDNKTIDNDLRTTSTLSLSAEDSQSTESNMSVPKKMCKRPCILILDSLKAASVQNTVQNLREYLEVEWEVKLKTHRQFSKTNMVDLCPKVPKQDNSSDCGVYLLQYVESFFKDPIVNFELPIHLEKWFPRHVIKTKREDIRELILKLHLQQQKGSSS
C8 TRAIL sens – caspase-8 TRAIL sensitization | NB7+C8 cells + TRAIL, ATPlite viability luminescence | inhibition (viability loss, TRAIL sensitization), % at 10 µM | 360,000 compounds, 1% hits | AID 624354;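 active = compounds causing at least 50% loss of cell viability in the single-dose screen, relative to plate controls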
SENP8 inh conf – confirmation of human SENP8 protease inhibitors; shares compounds with SENP8 block-2; purified SENP8, Nedd8-AMC/pro-Nedd8 cleavage fluorescence, 30 min; inhibition, % at 25 µM; 1,400 compounds, 15% hits; in the data active = inhibition mostly above about 39%, no sharp cut-off; inactive = mostly below about 34%
Numbers without * were called inactive; nt = not tested or not shown. An excerpt weighted towards active compounds, which were near 3% of everything screened.

SMILES	SENP8 block-1	SENP6 block	PPC-1+TRAIL kill	SENP8 block-2	SENP7 inh	C8 TRAIL sens	others
COc1ccc(-n2c(N)c(C(=O)NCc3ccco3)c3nc4ccccc4nc32)c(OC)c1	9	32	0	-402	9	-9
CC(C)N(N=Nc1ccc([N+](=O)[O-])cc1)C(C)C	1	11	4	20	-4	-6
O=C(CC(=O)N/N=C/c1c(Cl)cccc1Cl)NCc1cccnc1	0	1	nt	-1	-4	23
CC(=O)c1ccc(NC(=O)Cn2cnc(S(=O)(=O)N3CCc4ccccc43)c2)cc1	-4	9	nt	25	-4	3
O=[N+]([O-])c1ccc(S(=O)(=O)N2CCN(Cc3c[nH]c4ccccc34)CC2)cc1	5	3	7	59*	3	3	SENP8 inh conf=24
CCC(C)CN1C(=O)CN(S(C)(=O)=O)CC1(C)C(=O)NC(C)C (centres undefined)	nt	nt	nt	2	nt	6
